Measured values as given in PubChem BioAssay (Tox21).
Results filed as inconclusive are left out. Active and inactive are the calls of the source. Unless noted, calls come from the whole dose curve.

Key:
[1] = Nuclear factor erythroid 2-related factor 2/antioxidant responsive element (Nrf2/ARE) small molecule agonists: qHTS cell viability counter screen in human keratinocytes (AID 1919968; active = well fitted curve in the direction sought with a large enough effect in the repeat runs; an effect the other way counts as inactive or inconclusive; note: nearly all actives have a fitted effect of over 55% in size)
How it was run: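 Parallel cytotoxicity read: KeratinoSens HaCaT cells, compound treatment 23 h, viability by CellTiter-Fluor fluorescence 1 h post-reagent.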

[2] = Nuclear factor erythroid 2-related factor 2/antioxidant responsive element (Nrf2/ARE) small molecule agonists: luciferase reporter gene qHTS assay in human keratinocytes (AID 1919969); note: nearly all actives have a fitted effect of over 35% in size; note: potency is the fitted concentration of half-maximal effect
[3] = biological target: Gonadotropin-releasing hormone receptor (Homo sapiens) (UniProt P30968); test: Human gonadotropin-releasing hormone receptor (GnRHR) small molecule agonists, calcium flux assay in GnRHR-HEK293 cells (AID 1920063); note: nearly all actives have a fitted effect of over 35% in size
Sequence of Gonadotropin-releasing hormone receptor (Homo sapiens) (P30968 whole entry, looked up): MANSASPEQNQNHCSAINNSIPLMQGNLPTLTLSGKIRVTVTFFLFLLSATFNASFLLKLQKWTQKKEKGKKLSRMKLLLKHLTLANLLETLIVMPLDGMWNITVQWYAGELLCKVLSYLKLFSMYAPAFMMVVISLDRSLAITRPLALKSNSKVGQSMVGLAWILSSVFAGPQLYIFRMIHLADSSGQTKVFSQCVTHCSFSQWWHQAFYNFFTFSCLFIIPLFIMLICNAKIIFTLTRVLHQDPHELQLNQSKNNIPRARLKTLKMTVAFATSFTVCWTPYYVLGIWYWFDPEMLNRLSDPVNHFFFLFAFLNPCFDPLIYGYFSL
How it was run: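 Calcium flux, agonist mode, human GnRHR stably integrated in HEK293; dye 1 h at 37 C before compound; Ex/Em=480/540 kinetic read, 3 min; 15 concentrations, triplicate.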

[4] = biological target: KiSS-1 receptor (Homo sapiens) (UniProt Q969F8); test: Human kisspeptin (KISS1R) small molecule agonists, calcium flux assay in KISS1R-HEK293 cells (AID 1920064; active = well fitted curve in the direction sought with a large enough effect in the repeat runs; an effect the other way counts as inactive or inconclusive)
Sequence of KiSS-1 receptor (Homo sapiens) (Q969F8 whole entry, looked up): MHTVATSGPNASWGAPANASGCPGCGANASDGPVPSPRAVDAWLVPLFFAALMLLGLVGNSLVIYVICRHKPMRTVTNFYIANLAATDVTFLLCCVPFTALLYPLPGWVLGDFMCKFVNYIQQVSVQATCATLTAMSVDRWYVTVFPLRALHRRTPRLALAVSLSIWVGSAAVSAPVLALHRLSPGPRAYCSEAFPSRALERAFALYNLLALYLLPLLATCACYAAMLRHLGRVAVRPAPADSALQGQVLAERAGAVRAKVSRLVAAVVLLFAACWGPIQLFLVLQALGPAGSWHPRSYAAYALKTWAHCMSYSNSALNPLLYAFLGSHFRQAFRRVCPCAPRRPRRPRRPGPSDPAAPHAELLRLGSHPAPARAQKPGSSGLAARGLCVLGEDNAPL
How it was run: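 Triplicate 15-concentration series were applied to dye-loaded human KISS1R HEK293 cells, and agonist-evoked calcium fluorescence was captured for 3 min.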

[5] = G protein-coupled receptor (GPCR) small molecule agonists, calcium flux assay: HEK293 wild type cell line counter screen (AID 1920065)
How it was run: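 Non-specific calcium responders were flagged by adding DMSO-dissolved compounds to dye-loaded cells and reading 480/540 nm fluorescence each second for 3 min; ATP served as positive control.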

[6] = p53 small molecule agonists, cell-based qHTS assay with human liver microsomes: qHTS cell viability counter screen (AID 1963579); note: nearly all actives have a fitted effect of over 45% in size
How it was run: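 Viability of p53RE-bla cells is measured as CellTiter-Glo luminescence following a 16 h, 37 C incubation with compound, liver microsomes from human donors and NADPH.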

[7] = p53 small molecule agonists, cell-based qHTS assay with rat liver microsomes: qHTS cell viability counter screen (AID 1963580); note: nearly all actives have a fitted effect of over 45% in size
How it was run: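 Cytotoxicity counter screen: intracellular ATP measured by CellTiter-Glo luminescence in the same wells as the beta-lactamase reporter read, on HCT-116 p53RE-bla cells exposed 16 h at 37 C to compounds with rat liver microsomes and NADPH, each 0.5 mg/mL final.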

[8] = p53 small molecule agonists, cell-based qHTS assay: qHTS cell viability counter screen (AID 1963581); note: nearly all actives have a fitted effect of over 45% in size
How it was run: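 Multiplexed with the reporter read, a CellTiter-Glo step (30 min, room temperature) gauges ATP-based viability of HCT-116 p53RE-bla cells after 16 h compound incubation at 37 C.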

[9] = biological target: 5-hydroxytryptamine receptor 2A (Homo sapiens) (UniProt P28223); test: 5-hydroxytryptamine receptor 2A (HTR2A) small molecule antagonists, cell-based qHTS assay (AID 1963586); note: nearly all actives have a fitted effect of over 45% in size
Sequence of 5-hydroxytryptamine receptor 2A (Homo sapiens) (P28223 whole entry, looked up): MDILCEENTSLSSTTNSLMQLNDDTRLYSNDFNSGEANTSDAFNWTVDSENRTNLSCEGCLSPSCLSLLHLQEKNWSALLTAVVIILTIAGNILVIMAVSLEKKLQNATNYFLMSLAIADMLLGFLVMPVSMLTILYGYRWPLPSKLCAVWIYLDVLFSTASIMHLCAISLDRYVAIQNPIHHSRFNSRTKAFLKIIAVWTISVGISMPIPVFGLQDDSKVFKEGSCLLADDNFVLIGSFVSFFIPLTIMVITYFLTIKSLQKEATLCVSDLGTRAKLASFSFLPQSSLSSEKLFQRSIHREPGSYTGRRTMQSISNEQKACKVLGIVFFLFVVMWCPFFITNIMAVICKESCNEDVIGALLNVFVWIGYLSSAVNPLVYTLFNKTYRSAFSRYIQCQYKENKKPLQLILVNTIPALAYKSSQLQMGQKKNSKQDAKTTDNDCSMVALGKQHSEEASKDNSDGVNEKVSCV
How it was run: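 CHO cells stably expressing human HTR2A were plated for 18 h at 37 C, then loaded with calcium dye for 1 h. Compounds were preincubated 5 min at room temperature before DOI (4 nM solution) was added. Kinetic fluorescence was read for 3 min.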

[10] = biological target: 5-hydroxytryptamine receptor 2A (Homo sapiens) (UniProt P28223); test: 5-hydroxytryptamine receptor 2A (HTR2A) small molecule agonists, cell-based qHTS assay (AID 1963587); note: nearly all actives have a fitted effect of over 30% in size
How it was run: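 CHO cells stably expressing human HTR2A, plated 18 h, loaded with calcium dye 1 h at 37 C. Agonist mode: compounds added and intracellular calcium fluorescence recorded kinetically for 2 min at 1 sec intervals.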

[11] = biological target: Muscarinic acetylcholine receptor M1 (Homo sapiens) (UniProt P11229); test: Cholinergic receptor muscarinic 1 (CHRM1) small molecule agonists, cell-based qHTS assay (AID 1963589); note: nearly all actives have a fitted effect of over 35% in size
Sequence of Muscarinic acetylcholine receptor M1 (Homo sapiens) (P11229 whole entry, looked up): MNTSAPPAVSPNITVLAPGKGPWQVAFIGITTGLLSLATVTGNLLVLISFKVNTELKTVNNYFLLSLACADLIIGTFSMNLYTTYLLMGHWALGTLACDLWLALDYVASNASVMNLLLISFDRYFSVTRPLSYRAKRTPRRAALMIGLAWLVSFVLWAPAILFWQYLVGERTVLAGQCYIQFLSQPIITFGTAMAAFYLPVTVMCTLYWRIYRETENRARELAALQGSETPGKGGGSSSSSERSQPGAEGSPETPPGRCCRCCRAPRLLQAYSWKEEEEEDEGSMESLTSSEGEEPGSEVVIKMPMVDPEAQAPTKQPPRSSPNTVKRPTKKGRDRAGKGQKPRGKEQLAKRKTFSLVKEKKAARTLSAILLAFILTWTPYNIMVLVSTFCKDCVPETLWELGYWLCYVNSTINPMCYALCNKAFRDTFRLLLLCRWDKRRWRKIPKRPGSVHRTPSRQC
How it was run: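 qHTS, 15-point titration, 3 independent runs: compounds pin-transferred onto dye-loaded CHRM1-CHO cells (human M1), calcium fluorescence followed every second to detect agonism.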

[12] = cAMP Responsive Elements (CRE) small molecule agonists, cell-based qHTS assay (AID 1963590)
How it was run: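 Quantitative HTS for CRE agonists: HEK 293T CRE-bla cells, overnight plating, 3 h compound incubation at 37 C/5% CO2, then 2 h room-temperature LiveBLAzer B/G FRET substrate loading.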

[13] = biological target: Beta-2 adrenergic receptor (Homo sapiens) (UniProt P07550); test: Adrenergic beta2 receptor (ADRB2) small molecule antagonists, cell-based qHTS assay (AID 1963592); note: series mostly up to about 92 µM; nearly all actives have a fitted effect of over 50% in size
Sequence of Beta-2 adrenergic receptor (Homo sapiens) (P07550 whole entry, looked up): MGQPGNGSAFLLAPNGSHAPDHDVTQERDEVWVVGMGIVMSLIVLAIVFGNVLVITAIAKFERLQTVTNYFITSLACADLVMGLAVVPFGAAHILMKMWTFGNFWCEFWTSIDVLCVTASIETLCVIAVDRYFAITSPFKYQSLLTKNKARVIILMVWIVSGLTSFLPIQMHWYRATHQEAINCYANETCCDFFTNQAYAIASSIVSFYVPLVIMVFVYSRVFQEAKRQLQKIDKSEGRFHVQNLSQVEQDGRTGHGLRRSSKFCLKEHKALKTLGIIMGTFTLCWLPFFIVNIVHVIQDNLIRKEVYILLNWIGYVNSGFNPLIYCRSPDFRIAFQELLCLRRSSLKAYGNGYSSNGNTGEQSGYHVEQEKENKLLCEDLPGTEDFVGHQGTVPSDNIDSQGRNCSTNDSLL
How it was run: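 Assay format: CHO-ADRB2 cells, 18-20hr seeding at 37C/5% CO2, then compound plus 1nM isoproterenol agonist mix for 0.5hr RT. Homogeneous time-resolved fluorescence cAMP detection after 1hr, expressed as 665/615 nm ratio.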

[14] = biological target: D(2) dopamine receptor (Homo sapiens) (UniProt P14416); test: Dopamine D2 receptor (DRD2) small molecule agonists, cell-based qHTS assay (AID 1963594); note: nearly all actives have a fitted effect of over 35% in size
Sequence of D(2) dopamine receptor (Homo sapiens) (P14416 whole entry, looked up): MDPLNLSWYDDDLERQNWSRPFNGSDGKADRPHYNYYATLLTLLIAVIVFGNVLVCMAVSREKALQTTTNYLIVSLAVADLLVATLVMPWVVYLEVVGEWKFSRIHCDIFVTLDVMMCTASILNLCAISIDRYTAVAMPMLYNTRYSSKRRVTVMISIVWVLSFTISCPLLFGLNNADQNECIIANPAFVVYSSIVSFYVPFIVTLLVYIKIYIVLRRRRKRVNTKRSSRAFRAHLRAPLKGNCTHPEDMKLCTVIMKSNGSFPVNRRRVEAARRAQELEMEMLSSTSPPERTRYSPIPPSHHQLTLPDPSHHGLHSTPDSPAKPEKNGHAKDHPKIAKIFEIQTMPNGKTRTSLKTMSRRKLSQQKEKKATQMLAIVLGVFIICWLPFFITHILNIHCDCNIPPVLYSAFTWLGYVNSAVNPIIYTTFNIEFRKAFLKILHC
How it was run: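 HEK293 cells stably expressing human DRD2, pre-treated with PDE inhibitor Ro20-1724 (0.1 mM final) and compound 10 min at room temperature, then stimulated with NKH477 (200nM […]) for 30 min. cAMP read by HTRF (665/620 nm).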

[15] = biological target: D(2) dopamine receptor (Homo sapiens) (UniProt P14416); test: Dopamine D2 receptor (DRD2) small molecule antagonists, cell-based qHTS assay (AID 1963595; active = well fitted inhibition curve with a large enough effect in the signal ratio in the repeat runs, with a control signal flat; the % refers to the signal ratio)
How it was run: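 HEK293 cells stably expressing DRD2, preincubated with 0.1 mM Ro20-1724 and compounds 10 min, were stimulated with 200 nM NKH477 plus 12 nM quinpirole for 30 min at room temperature; cAMP measured by HTRF (665/620 nm).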

[16] = cAMP Responsive Elements (CRE) small molecule antagonists, cell-based qHTS assay (AID 1963591; active = well fitted inhibition curve with a large enough effect in the signal ratio in the repeat runs, not every such curve was filed as active; the % refers to the signal ratio)
How it was run: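 Fluorescence intensity from cleaved LiveBLAzer B/G substrate (2 h, room temperature) quantified CRE-bla activity in HEK 293T cells exposed 3 h to compound with 0.25 uM final NKH477.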

[17] = biological target: Beta-2 adrenergic receptor (Homo sapiens) (UniProt P07550); test: Adrenergic beta2 receptor (ADRB2) small molecule agonists, cell-based qHTS assay (AID 1963593);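 note: CHO cells stably overexpressing human ADRB2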
How it was run: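 CHO cells stably over-expressing ADRB2 were plated overnight at 37C, then dosed with compounds plus a stimulation mix containing 100uM IBMX and 25uM Ro-20-1724 for 0.5hr at room temperature. cAMP was measured by HTRF competition, 1hr.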

[18] = biological target: Muscarinic acetylcholine receptor M1 (Homo sapiens) (UniProt P11229); test: Cholinergic receptor muscarinic 1 (CHRM1) small molecule antagonists, cell-based qHTS assay (AID 1963588); note: nearly all actives have a fitted effect of over 40% in size
How it was run: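 Compounds were tested at 15 concentrations in three independent runs. Dye-loaded CHRM1-CHO cells were exposed 5 min at room temperature before stimulation by acetylcholine added at 50nM. Intracellular calcium was read kinetically on FDSS for 3 min.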

Measured: Potency

Cc1ccc(C(C)OC(=O)C2(C)CCC(C(=O)O)C2(C)C)cc1 (stereo not drawn)
not listed: [16] | [17] | [18]
inactive: all other assays above

CCCCCCCCCCO[C@@H]1O[C@H](CO)[C@@H](O)[C@H](O)[C@H]1O
not listed: [10] | [17] | [18]
inactive: all other assays above

CCCC1CCC(=O)CC1
not listed: [16] | [18]
inactive: all other assays above

O=c1c2ccccc2oc2ccccc12
not listed: [10]
inactive: all other assays above

Nc1nc(-c2ccccc2)cs1
not listed: [9] | [17]
inactive: all other assays above

COc1cc(N)ccc1C
not listed: [13] | [18]
inactive: all other assays above

OC/C=C/c1ccccc1
not listed: [10]
inactive: all other assays above

C=CCOCC(O)CS(=O)(=O)O (stereo not drawn)
active: [2] 0.196 µM
not listed: [17] | [18]
inactive: all other assays above

CC/C=C/CCCCCCCCCCOC(C)=O
not listed: [9]
inactive: all other assays above

O=CN(CCO)CCO
not listed: [10] | [14] | [15] | [16] | [17]
inactive: all other assays above

CC(=O)SCc1ccco1
not listed: [14] | [17] | [18]
inactive: all other assays above

Cc1ccc2c(c1)CCCN2
not listed: [12] | [16] | [18]
inactive: all other assays above

N=C(N)S(=O)O
not listed: [9] | [17]
inactive: all other assays above

C/C=C1/C(=O)C[C@H]2[C@@H]3CCC4=CC(=O)CC[C@]4(C)[C@H]3CC[C@]12C
active: [2] 68.4 µM
not listed: [12] | [16] | [17] | [18]
inactive: all other assays above
